Rows were chosen to be rich in hits. Some 6.4% of all compounds tested hit in one or more screens of this group.
KinaseGlo FLuc: Kinase-Glo luciferase inhibition (counter-screen). Kinase-Glo luciferase, ATP luminescence, 8 min. 200,000 tested, 0.28% active. Q27757. Potency, µM (top dose mostly 38.3 µM), actives largely listed as inhibitors; also: nearly all actives have a fitted effect of over 60% in size
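Substrate mix (final 50 mM imidazole pH 7.2, 50 mM KCl, 7 mM MgCl2, 10 uM ATP, 0.01% Tween 20, 0.05% BSA) plus pin-tool compound, then Kinase-Glo detection mix; 8 min ambient, luminescence read.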
Gal4-VP16 FLuc: Gal4-VP16 reporter inhibition counter-screen | Drosophila S2 Gal4-VP16 UAS-luciferase, luminescence, 20 h | Potency, µM (titrated, usually from 53.6 µM), most hits filed as inhibitors | 310,000 tested, 3.5% active;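 also: Gal4-VP16 expression switched on by copper sulfate through the metallothionein promoter; nearly all actives have a fitted effect of over 50% in size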
RORgamma inh: ROR gamma (mouse) transcription inhibition; P51450; Drosophila S2 Gal4-RORgamma UAS-luciferase reporter, 20 h; Potency, µM (titrated, usually from 53.6 µM), most hits filed as inhibitors; 310,000 tested, 5.4% active; AID 2551; also: nearly all actives have a fitted effect of over 60% in size
Target sequence (P51450 whole entry, looked up, the tested form may be a part): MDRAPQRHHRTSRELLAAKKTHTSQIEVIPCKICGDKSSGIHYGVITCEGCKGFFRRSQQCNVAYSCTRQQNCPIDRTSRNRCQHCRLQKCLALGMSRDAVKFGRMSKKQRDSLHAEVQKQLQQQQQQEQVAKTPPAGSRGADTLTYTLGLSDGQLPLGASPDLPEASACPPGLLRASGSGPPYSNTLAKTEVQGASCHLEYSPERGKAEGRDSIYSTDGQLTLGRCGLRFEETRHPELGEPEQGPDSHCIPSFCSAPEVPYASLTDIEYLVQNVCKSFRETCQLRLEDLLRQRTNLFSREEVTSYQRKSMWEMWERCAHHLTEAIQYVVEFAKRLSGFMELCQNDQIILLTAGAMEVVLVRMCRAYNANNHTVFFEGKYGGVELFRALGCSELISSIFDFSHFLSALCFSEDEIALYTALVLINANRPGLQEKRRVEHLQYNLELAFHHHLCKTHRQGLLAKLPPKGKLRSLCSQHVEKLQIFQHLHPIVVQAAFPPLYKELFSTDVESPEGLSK
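Read-out: Photinus luciferase luminescence; inhibitors lower reporter signal. Insect Schneider cells with Gal4-ROR gamma fusion under metallothionein promoter, UAS reporter; 700 uM final copper sulfate induction, 20 hr, ambient temperature.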
A number is an active result; . = inactive; ? = inconclusive; / = no result given; [ ] = another dose, or the depositor's remark. Calls follow the shape of the dose curve; as a rule, active = well fitted curve in the direction sought with a large enough effect; inconclusive = small, poorly fitted or top-dose-only effect, or another doubt; inactive = no such curve, though single readings can be large; an effect the other way counts as inactive or inconclusive.

SMILES | KinaseGlo FLuc | Gal4-VP16 FLuc | RORgamma inh
COc1ccc(-c2ccc(C3C4C=CCC(C)C4C(=O)N3Cc3ccccc3)c(F)c2)cc1C (centres undefined) | / | . | .
Cc1ccc(-n2cc(-c3ccccc3)c3c(NN4CCOCC4)ncnc32)cc1 | . | ? | ?
COc1cccc(-c2cc(C(=O)Nc3ccncc3)c3ccccc3n2)c1 | / | . | .
COc1ccc(CNC(=O)C(C)N(Cc2ccccc2OC)C(=O)c2snc(C(N)=O)c2N)cc1 (centres undefined) | / | . | 10µM
Fc1ccccc1N=C1NN=C(c2ccccc2)CS1 | . | . | ?
O=C(N(c1ccccc1)c1ccccc1)N(c1ccccc1)c1ccccc1 | / | . | .
Cc1cc(NC(=O)CCC(=O)N(CC(=O)NCC2CCCO2)c2ccc(C)c(C)c2)no1 (centres undefined) | / | . | .
CCN(Cc1ccncc1)S(=O)(=O)c1ccc(C(C)=O)cc1 | . | 7.9µM | .
Cc1ccccc1C(=O)Nc1ccccc1N1CCCCC1 | . | . | ?
CC(C)=CCC[C@](C)(O)C1CC[C@]2(C)[C@@H]1CC[C@@H]1[C@@]3(C)CCC(=O)C(C)(C)[C@@H]3CC[C@]12C (some centres undefined) | / | . | .
NS(=O)(=O)c1ccc(Sc2nc3ccccc3s2)c([N+](=O)[O-])c1 | / | 10µM | .
Cn1cccc2[nH]c(=O)nc1-2 | / | . | .
Cc1cc(C)n(CCC(=O)N/N=C/c2ccc(O)cc2)n1 | . | . | .
COc1ccc(C(=O)NC(C)c2nc3ccccc3n2C)cc1OC (centres undefined) | . | / | .[0.365 µM]
COC(=O)c1cn[nH]c1NC(=S)Nc1ccc(Cl)c(Cl)c1 | . | ? | ?
CC(C)n1c(/C=C/c2ccccc2)nc2ccccc21 | . | 15.8µM | 12.6µM
O=C1C(Cl)=C(NC(=O)c2ccccc2)C(=O)C(Cl)=C1NC(=O)c1ccccc1 | / | ? | 7.1µM
Cc1ccnc(Sc2ccc([N+](=O)[O-])cc2[N+](=O)[O-])n1 | . | ? | 13µM
c1ccc(NCc2cccnc2)cc1 | . | . | .
Cc1ccc(C(=O)OCc2cn3ccccc3n2)cc1 | . | / | .[0.365 µM]
COc1ccc([N+](=O)[O-])cc1NC(=O)Cn1ccc(C(F)(F)F)n1 | . | . | .
COC(=O)C1=C(C)N(C)C(=S)N(C)C1c1cccc(Br)c1 (centres undefined) | . | . | .
COc1cccc(CN2CC(C(=O)NCCCCc3ccccn3)CCC2=O)c1 (centres undefined) | / | . | .
S=c1[nH]nc(-c2ccccc2)n1/N=C/c1ccc(Cl)cc1 | / | ? | 1.12µM
CCCCCNCC(=O)Nc1cccc(C(=O)Nc2cccc(C(F)(F)F)c2)c1 | / | . | ?
SMILES | KinaseGlo FLuc | Gal4-VP16 FLuc | RORgamma inh
O=C(O)CCCn1cc(NC(=O)c2sc3ccccc3c2Cl)cn1 | / | 5µM | 14µM
CCC(=O)Nc1c(-c2ccccc2)c(=O)c2ccccc2n1C | / | . | .
Cc1ccn2c(-c3n[nH]c(=S)n3C)c(C)nc2c1 | . | . | .
CCCCC(=O)NC(c1cccc([N+](=O)[O-])c1)c1c(OC(C)=O)ccc2ccccc12 (centres undefined) | . | ? | .
O=C(COC(=O)/C=C/C(=O)OCC(=O)Nc1ccccc1F)Nc1ccccc1F | / | . | .
O=C(Nc1ccccc1Cl)C1CCCN(c2ncnc3c2nc2n3CCCCC2)C1 (centres undefined) | / | . | .
COC(=O)C1CCN(c2ccc(Cl)nn2)CC1 | . | . | .
O=C(Nc1ccccc1C(=O)NCCCN1CCOCC1)c1ccc(F)cc1 | / | . | .
COc1cccc(C(=O)NCCNC(=O)c2ccco2)c1 | / | . | .
COc1cccc(OC)c1/C(O)=C(\C#N)c1nc2ccccc2[nH]1 | . | . | .
CC12C=C(/C=C/c3ccc(C(F)(F)F)cc3)C(C)(C1)C(c1ccc(C(F)(F)F)cc1)CC2=O (centres undefined) | / | .[10 µM] | .[10 µM]
Cc1cc(C)nc(-n2nc(C)cc2Nc2ccccc2)n1 | . | 0.22µM | 0.11µM
O=C(COC(=O)c1n[nH]c2ccccc12)Nc1cccc(S(=O)(=O)N2CCOCC2)c1 | . | .[10 µM] | ?
CC(C)(C)C1CCc2c(sc(N)c2C(N)=O)C1 (centres undefined) | . | 16µM | .
Cc1cc(C)n2nc(SCC(=O)c3cc(C)n(-c4cc(C)on4)c3C)nc2n1 | / | 3.98µM | .
O=C(NCCCO)C(=O)NCCc1ccc(Cl)cc1 | . | . | .
N#CCCn1c(=O)c(-c2cc(F)cc(F)c2)nc2cnc(OCc3ccccc3)nc21 | . | . | .
Cc1cc(C(F)(F)F)nn1CC(=O)NNC(=S)Nc1ccc(F)cc1 | . | . | .
Cc1noc(C)c1COc1ccccc1C(=O)NC1CCC(C)CC1 (centres undefined) | / | . | .
COc1ccc(-n2c(C)nc(=O)c(-c3ccccc3)c2C)cc1 | . | . | .
Cc1c(/C=N\NC(=O)C2COc3ccccc3O2)c2ccccc2n1C (centres undefined) | . | . | .
CC(=O)N1CC2([N+](=O)[O-])CN(C(C)=O)CC([N+](=O)[O-])(C1)C2(C)C | . | . | .
O=C(CSc1ccccn1)N/N=C/C=C/c1ccccc1 | . | 15.8µM | ?
Cc1nnc(NC(=O)c2ccccc2-c2ccccc2C(=O)O)s1 | / | . | .
CNS(=O)(=O)c1cccc(C(=O)OCC(=O)Nc2ccc(-c3nc4ccc(C)cc4s3)cc2)c1 | . | ? | 0.22µM
SMILES | KinaseGlo FLuc | Gal4-VP16 FLuc | RORgamma inh
CNc1cc2c(Nc3cccc(Br)c3)ncnc2cn1 | / | 13µM | 13µM
Cc1ccnc(NC(=O)c2cc3cc(F)ccc3s2)c1 | / | ? | 3.2µM
CCCNC(=O)c1nnsc1Sc1ccc(Cl)cc1 | . | . | ?
CN1CCN(S(=O)(=O)c2ccc(Cl)s2)CC1 | / | . | .
COc1ccc(Cl)cc1NC(=S)NCCc1ccc(F)cc1 | / | 18µM | 14µM
CCn1c(/C=N/c2nc3ccccc3n2C)nc2ccccc21 | . | ? | 13µM
Cc1cc(C)c2nc(C(F)(F)F)nc(N3CC(C)OC(C)C3)c2c1 (centres undefined) | . | . | .
O=C(Cn1cc(CCO)nn1)N1CCNCC1 | / | . | .
Cc1nn(-c2ccc(Cl)cc2Cl)c(=O)c2ccccc12 | . | . | .
CCn1cc(CN2CCC(n3nccc3NC(=O)c3cccc(F)c3)CC2)cn1 | / | . | .
CCOc1ccc(NC(=O)CN2CCN(CC(=O)c3ccc(OCC)cc3)CC2)cc1 | . | ? | .
CSc1nnc(-c2cccn(Cc3cccc(Cl)c3)c2=O)o1 | . | . | .
COc1ccc(-c2nc3ccccc3c(=O)n2NC(=O)c2cccnc2Cl)cc1OC | . | . | .
COc1cc(/C(C)=N\NC(N)=S)cc(OC)c1OC | . | ? | 5.6µM
Cc1ccccc1N=Cc1c(O)n(-c2nccs2)c(=O)c2ccccc12 | . | . | .
Cc1ccsc1/C=N/n1c(C2CCCCC2)n[nH]c1=S | . | 3.2µM | 2.5µM
Cc1cccc(C(=O)NC(=S)NNC(=O)COc2ccc(Cl)cc2)c1 | . | ? | 4µM
CCOc1ncccc1C(=O)N(C)CC(=O)Nc1ccc(C)cc1 | . | . | .
COc1cc2c(cc1OC)C(c1cc(Br)ccc1F)N(C(=O)CCl)CC2 (centres undefined) | / | ? | 7.9µM
COc1ccccc1C(=O)NNC(=O)c1ccccc1 | / | ? | .[1.91 µM]
Cc1[nH]c2ccccc2c1/C=N/NC(=O)c1cccc(Br)c1 | / | . | .

High-throughput results from PubChem BioAssay.
